Assay outcomes deposited in PubChem by National Center for Advancing Translational Sciences (NCATS).
KB-3-1 tox – KB-3-1 parental cell cytotoxicity; KB-3-1 viability, CellTiter-Glo ATP luminescence, 72 h; Potency, µM (doses to about 46.1 µM), actives largely listed as cytotoxic; actives 1.4% (n = 400,000); further: nearly all actives have a fitted effect of over 60% in size
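Luminescent ATP read-out (CellTiter-Glo) measures survival of drug-naive KB-3-1 cells after 72 h compound exposure at 37 °C. Titration series was screened from lowest to highest concentration, with DMSO vehicle plates as background controls.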
DT40 TDP1 CPT – growth inhibition of DT40 Tdp1-/-;hTDP1 cells with camptothecin (screen for TDP1 inhibitors); chicken DT40 Tdp1-/-;hTDP1 cells + 20 nM CPT, ATP luminescence, 48 h; Potency, µM (top dose mostly 46.2 µM), inactives show at the highest dose activity change, negative = growth inhibition, usual class: inhibitors; actives 12% (n = 420,000); further: nearly all actives have a fitted effect of over 55% in size
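Cell growth measured by CellTiter-Glo luminescence after a minimum 48 h, 37 C compound exposure with 20 nM CPT in Tdp1-knockout DT40 cells stably expressing hTDP1, seeded 400/well; qHTS titration format.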
DT40 TDP1 no CPT – qHTS for Inhibitors of human tyrosyl-DNA phosphodiesterase 1 (TDP1): qHTS in cells in absence of CPT; DT40 Tdp1-/- hTDP1 cells, no CPT, ATP luminescence, 48 h; Potency, µM (top dose mostly 46.2 µM), inactives show top-dose activity change, negative = growth inhibition, actives largely listed as inhibitors; actives 15% (n = 420,000); AID 686978, 2013; further: nearly all actives have a fitted effect of over 55% in size
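Luminescent ATP content (CellTiter-Glo) served as the growth readout. Knockout chicken DT40 cells expressing human TDP1 were exposed to compounds without camptothecin for a minimum 48 hr at 37 °C.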
HT1080NT lethal – kills 2HG-producing HT-1080-NT fibrosarcoma cells; actives 1.6% (n = 360,000); Potency, µM (top dose mostly 46.1 µM), for the others: at the top dose activity, negative = less viability, hits mostly cytotoxic; AID 686970; HT-1080-NT fibrosarcoma viability, CellTiter-Glo ATP luminescence, 48 h;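 further: NT is the 2HG producing partner of a matched IDH1 knockdown line; 0% = DMSO-treated cells and -100% = media-only wells without cells; nearly all actives have a fitted effect of over 55% in size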
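Viability by CellTiter-Glo luminescence after 48 h compound exposure at 37C of HT-1080-NT cells (750/well, RPMI, 5% FBS). % activity scaled between DMSO wells and medium-only wells, then curve-fitted and categorized by curve class.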
HT1080 IDH1KD tx – toxicity to HT-1080 IDH1 knockdown cells (counter line). HT-1080 IDH1 knockdown viability, ATP luminescence, 48 h. Potency, µM (highest dose often 46.1 µM), for inactives: at the highest dose activity, negative = toxicity, most hits filed as cytotoxic. actives 2% (n = 360,000). AID 686971;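 further: 0% = DMSO wells and -100% = cell-free medium wells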
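HT-1080-IDH1KD cells (IDH1 knocked down), 750/well in RPMI with 5% FBS, treated with compound 48 h at 37 degrees C. Viability by CellTiter-Glo luminescence, normalised to DMSO and no-cell wells; concentration-response curves classed.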
KB-V1 cytotox – kills drug-selected multidrug resistant KB-V1 cells; KB-V1 MDR cells viability, CellTiter-Glo, 72 h; Potency, µM (doses to about 46.1 µM), most hits filed as cytotoxic; actives 3.4% (n = 400,000); further: nearly all actives have a fitted effect of over 60% in size
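Cytotoxicity via CellTiter-Glo luminescence after 72 h compound exposure at 37 degrees C. Cells: drug-selected KB-V1 line, DMEM phenol-red free plus 10% FBS. Compounds tested at multiple concentrations; normalized data fitted to concentration-effect curves.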
The depositor's hits bear a star; i = inactive; ? = inconclusive; / = not tested or not shown; ! = a repeat was not active; [ ] = dose if it differs, or a comment. Compounds with a hit are over-represented: about 19% of the library has one in this group of screens. The call rests on the fitted dose curve; in most records, active means well fitted curve in the direction sought with a large enough effect; inconclusive means small, poorly fitted or top-dose-only effect, or another doubt; inactive means no such curve, though single readings can be large; an effect the other way counts as inactive or inconclusive. Unless noted, on the % scale 0 is the no-effect control and ±100 the full control effect; potency means the concentration at half of the fitted maximal effect.

SMILES	KB-3-1 tox	DT40 TDP1 CPT	DT40 TDP1 no CPT	HT1080NT lethal	HT1080 IDH1KD tx	KB-V1 cytotox
COc1ccc(C2CC(=O)C3=C(C2)Nc2ncnn2C3c2ccccc2C)cc1 (stereo not given)	i	2.9%	-4.0%	-3.4%	-5.7%	16.4µM*
COc1cccc(NC(=O)CCc2nc(-c3cccs3)no2)c1	i	-4.0%	15.5%	7.31µM*	?	i
CCN(CC)Cc1c(O)ccc2c(=O)c(-c3ccc4c(c3)OCCO4)coc12	i	3.26µM*	10.3µM*	-5.7%	-7.6%	i
O=C1COc2ccc(C(=O)COC(=O)c3cc(S(=O)(=O)N4CCOCC4)ccc3F)cc2N1	/	12.4%	-4.9%	0.0%	2.9%	/
CCN(CC)S(=O)(=O)c1ccc(N2CC(C(=O)N3Cc4ccccc4CC3C(N)=O)CC2=O)cc1 (stereo not given)	i	-16.7%	-11.6%	-4.7%	0.0%	i
CC(C)(C)c1ccc(C2=CC(c3ccccc3F)n3ncnc3N2)cc1 (stereo not given)	?	-22.2%	-18.2%	-1.9%	-0.4%	i
Cc1ccc(C)c(NC(=O)CCc2nc3cccnc3n2Cc2cccs2)c1	i	18.4µM*	20.6µM*	/	/	i
COc1cc(C2C(C(=O)Nc3ccc(C)cc3C)=C(C)Nc3nc(SCc4ccccc4)nn32)cc(OC)c1OC (stereo not given)	i	20.6µM*	23.1µM*	/	/	i
CCCOc1ccc(Cl)cc1/C=C1/C(=O)ON=C1C	i	29.1µM*	?	1.0%	4.7%	i
COc1ccc2c(c1)C1=NN(/C(C)=C/C(C)=O)C(c3ccc(F)cc3)C1CC2 (stereo not given)	i	?	?	4.9%	12.7%	20.6µM*
COc1ccc(C2CC(=O)c3cc(-c4nc(-c5ccc(Cl)cc5)c(C)s4)c(=O)[nH]c3C2)cc1 (stereo not given)	i	?	1.84µM*	/	/	i
CCn1c(CNc2ccc(F)cc2)nnc1SCC(=O)N1CCCc2ccccc21	i	-25.8%	?	-2.7%	-11.6%	?
O=C(c1cccs1)N1CCCC(c2nc3c(nnn3Cc3ccccc3Cl)c(=O)[nH]2)C1 (stereo not given)	i	?	29.1µM*	-2.4%	-7.9%	i
O=C(CSc1cn(CC(=O)N2CCCCC2)c2ccccc12)Nc1ccc(C(F)(F)F)cc1	/	-16.3%	-23.2%	/	/	/
CCN(CC(=O)NCc1ccc(Cl)cc1)CC(=O)NC1(C#N)CCCC1	i	4.5%	-16.2%	4.7%	18.4%	i
Cc1ccccc1OCC(=O)NCC(=O)OCC(=O)c1ccc(-c2ccccc2)cc1	?	-0.6%	?	/	/	?
COc1cc(/C=N/NC(=O)c2cccc([N+](=O)[O-])c2)cc(OC)c1O	i	-22.7%	?	-0.6%	-0.4%	i
CCC1Oc2ccc(C)cc2N(CC(=O)N(Cc2ccc(C)o2)C2CC(C)(C)NC(C)(C)C2)C1=O (stereo not given)	?	18.4µM*	?	16.4µM*	?	?
CC(C)N1C(=O)C(=O)N(CC(=O)N2c3ccccc3CC2C)C1=O (stereo not given)	i	-21.2%	-18.3%	5.7%	5.8%	i
Cc1ccc(NC(=O)C2(C)CCN2C(=O)c2ccccc2CCc2ccccc2)cc1C (stereo not given)	?	20.6µM*	-94.7%	-26.6%	-25.2%	?
N#Cc1ccc(-c2ccc(OCC(=O)NCCc3ccccc3)cc2)cc1	i	?	11.6µM*	3.2%	0.9%	5.17µM*
CCOC(=O)[C@]12CCC=C1N(CCC1=CCCCC1)C(=O)[C@H](CC(=O)N1CCOCC1)C2	i	?	?	19.9%	14.0%	i
COc1ccc(-c2cnc(NCc3cc4c(cc3[N+](=O)[O-])OCO4)n2C)cc1	i	25.9µM*	13µM*	-2.0%	-13.2%	i
CCNc1ncc2nc(-c3ccc(F)cc3)c(=O)n(CCc3ccccc3)c2n1	/	-3.0%	12.8%	/	/	/
Oc1ccc(C[C@H]2CNC(=S)N2C[C@H]2CCCN2C[C@H](Cc2ccccc2)N2C[C@H](Cc3ccccc3)N(CC3CCCCC3)C2=S)cc1	?	?	13µM*	?	?	i
SMILES	KB-3-1 tox	DT40 TDP1 CPT	DT40 TDP1 no CPT	HT1080NT lethal	HT1080 IDH1KD tx	KB-V1 cytotox
O=C1c2[nH]nc(-c3ccccc3O)c2C(c2ccc(F)cc2)N1CCO (stereo not given)	i	?	?	/	/	i
Cc1ccc(CCNC(=O)c2cc3sccc3n2Cc2ccc(Cl)cc2)cc1	i	-16.1%	-7.6%	/	/	i
Cc1cccc(COc2ccccc2C(=O)N(C)CC(=O)Nc2cccc(F)c2)c1	?	?	?	-2.6%	-11.6%	i
C[C@@H]1OC(OC2CC[C@@]3(C)C(CC[C@@]4(C)C3CC=C3C5CC(C)(C)CC[C@]5(C(=O)OC5OCC(O)[C@@H](O)[C@@H]5OC5O[C@@H](C)[C@H](O[C@H]6OC(CO)C(O)C(O)C6O)C(O)C5O)C(O)C[C@@]34C)C2(C)C)C(O)C(O)[C@H]1OC1OCC(O)C(O)[C@H]1O (stereo not given in full)	/	14.6µM*	?	/	/	/
CC(=O)NC(C(=O)O)C(C)(C)SN=O (stereo not given)	/	4.9%	-11.0%	/	/	/
CCCN1CCC(=O)N(CCSc2ccc(OC)cc2)CC1	?	5.8µM*	5.8µM*	?	23.1µM*	i
CC1(C)C[C@H]2C3=CCC4[C@@]5(C)CC[C@H](O[C@@H]6O[C@H](C(=O)O)[C@@H](O)[C@H](O)[C@H]6O)[C@@](C)(CO)C5CC[C@@]4(C)[C@]3(C)C[C@H](O)[C@@]2(CO)[C@@H](O)[C@@H]1O (stereo not given in full)	i	5.2%	0.0%	10.3%	13.3%	i
Cc1ccc(CS/C(Nc2ccccc2C)=C(\C#N)C(=O)NCc2ccco2)c(C)c1	?	?	?	-10.5%	-14.1%	14.6µM*
C=CCNC(=S)NNC(=O)CCC(O)COCCC(C)C (stereo not given)	i	1.1%	-13.7%	22.3%	13.0%	i
O=C(NCCCc1ccccc1)c1ccc(-n2cncn2)c([N+](=O)[O-])c1	i	?	?	1.9%	-2.4%	i
COc1ccc(N2CCN(C(=O)COCc3cc(-c4ccc5c(c4)OCO5)on3)CC2)cc1	i	?	18.4µM*!	-3.3%	-7.9%	i
Cc1c(C(=O)NCc2ccc3c(c2)OCO3)oc2ccc(S(=O)(=O)N3CCCCCC3)cc12	i	?	?	-14.3%	-0.7%	i
N#Cc1ccccc1NC(=O)CSC1=Nc2ccccc2C2CC=NN12 (stereo not given)	i	14.6µM*	23.1µM*	-15.2%	-11.6%	i
Cc1cc(C([O-])=C(C(=S)Nc2ccccc2)[n+]2ccccc2)c(C)n1-c1ccccc1	i	?	?	1.3%	-8.2%	i
